Test results as given in PubChem BioAssay (EPA / NIEHS).
Calls of active or inactive are those of the source. The calls were made as follows, unless noted: active = hit-call score of the fitted dose curve at least 0.9, where 1 is the maximum; inactive = score below 0.9.

Key:
[1] = molecular target: Peroxisome proliferator-activated receptor gamma (Homo sapiens) (UniProt P37231); assay: OT_PPARg_PPARgSRC1_1440: Odyssey Thera (OT) 24-hour Protein-Complementation Assay for Peroxisome Proliferator-activated Receptor Gamma/ SRC-1 Co-activator (AID 2283388; active = hit-call score of the fitted dose curve at least 0.9, where 1 is the maximum)
Method in brief: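 HEK293T transiently transfected with PPARg/SRC-1 split-Venus YFP fusions 48 h before dosing, then treated 24 h at 37C. Fixed cells imaged; nuclear/cytoplasmic 488 nm fluorescence ratio, gain of signal versus DMSO.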

[2] = CEETOX_H295R_OHPREG: CeeTox H295R High-throughput Steroidogenesis Assay for OH-Pregnenolone (OHPREG) (AID 2283434); details: actives raise or lower the signal
Method in brief: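 Hormone levels in spent medium were measured by tandem mass spectrometry following liquid-liquid extraction. Cells (H295R) had been forskolin-stimulated (10 uM, 48 h) before a 48 h chemical exposure at 0.1% DMSO, with activity fitted in both directions against DMSO.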

[3] = CEETOX_H295R_OHPROG: CeeTox H295R High-throughput Steroidogenesis Assay for OH-Progesterone (OHPROG) (AID 2283435); details: actives raise or lower the signal;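 as to AC50: human adrenal H295R cells primed 48 h with 10 µM forskolin; 17alpha-hydroxyprogesterone secreted into medium measured by HPLC-MS/MS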
Method in brief: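 Secreted 17alpha-hydroxyprogesterone is read by tandem MS from media of forskolin-primed H295R cells dosed with chemical for 48 h. Activity is fitted in both directions against DMSO baseline; cytotoxic concentrations are re-tested diluted.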

[4] = CEETOX_H295R_ANDR: CeeTox H295R High-throughput Steroidogenesis Assay for Androstenedione (ANDR) (AID 2283436); details: actives raise or lower the signal
Method in brief: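 Read-out is androstenedione secreted into medium, measured by tandem mass spectrometry after liquid-liquid extraction. Cells were H295R, dosed for 48 h per modified OECD 456; activity fitted in both directions relative to DMSO.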

[5] = CEETOX_H295R_PROG: CeeTox H295R High-throughput Steroidogenesis Assay for Progesterone (PROG) (AID 2283442); details: actives raise or lower the signal
Method in brief: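 H295R adrenal cells prestimulated 48 h with 10 uM forskolin, then exposed 48 h to test chemical in 0.1% DMSO. Progesterone in medium quantified by HPLC-MS/MS after MTBE extraction; viability checked by MTT in same wells.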

[6] = read-out: Tumor necrosis factor receptor superfamily member 6 (Homo sapiens) (UniProt P25445); assay: LTEA_HepaRG_FAS: Life Technologies and Expression Analysis (LTEA) Assay for Fas cell surface death receptor (FAS) using HepaRG (AID 2283447); details: mRNA level, 48 h; actives raise or lower the signal
Method in brief: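 FAS transcript level was measured by TaqMan qRT-PCR against three housekeeping genes after 48 h chemical exposure. Cells were HepaRG, 0.5% DMSO vehicle, with a top concentration of 100 uM and half-log dilutions over eight points, in duplicate.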

[7] = read-out: Fatty acid synthase (Homo sapiens) (UniProt P49327); assay: LTEA_HepaRG_FASN: Life Technologies and Expression Analysis (LTEA) Assay for Fatty Acid Synthase (FASN) using HepaRG (AID 2283448); details: mRNA level, 48 h; actives raise or lower the signal
Method in brief: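 Transcript-level assay: HepaRG liver cells are treated for 48 h across an eight-point range topping at 100 uM, and FASN mRNA, normalized to three housekeeping genes, is compared with DMSO controls in both directions.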

[8] = read-out: Cyclin D2 (CCND2), CCND2 (gene 894); assay: LTEA_HepaRG_CCND2: Life Technologies and Expression Analysis (LTEA) Assay for Cyclin D2 (CCND2) using HepaRG (AID 2283449); details: mRNA level, 48 h; actives raise or lower the signal
Method in brief: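 Read-out is CCND2 mRNA level measured by qRT-PCR in human HepaRG liver cells and normalised to three housekeeping genes. Chemicals were applied for 48 h at up to 100 uM, with gain or loss fitted relative to 0.5% DMSO.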

[9] = read-out: Cyclin Dependent Kinase Inhibitor 1A (CDKN1A), CDKN1A (gene 1026); assay: LTEA_HepaRG_CDKN1A: Life Technologies and Expression Analysis (LTEA) Assay for Cyclin Dependent Kinase Inhibitor 1A (CDKN1A) using HepaRG (AID 2283450); details: mRNA level, 48 h; actives raise or lower the signal
Method in brief: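 Differentiated HepaRG cells in serum-free induction medium, exposed 48 h in duplicate to eight half-log concentrations up to 100 uM in 0.5% DMSO. mRNA measured by TaqMan qRT-PCR, normalized to ACTB, GAPDH, POLR2A; bidirectional fit versus DMSO.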

[10] = read-out: Cyclin D1 (CCND1), CCND1 (gene 595); assay: LTEA_HepaRG_CCND1: Life Technologies and Expression Analysis (LTEA) Assay for Cyclin D1 (CCND1) using HepaRG (AID 2283451); details: mRNA level, 48 h; actives raise or lower the signal
Method in brief: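 Differentiated HepaRG cells exposed 48 h in serum-free induction medium to eight half-log concentrations from 100 uM top, 0.5% DMSO, duplicates. CCND1 mRNA measured by Fluidigm TaqMan qRT-PCR, normalised to ACTB, GAPDH, POLR2A; bidirectional fit.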

[11] = read-out: catalase (CAT), CAT (gene 847); assay: LTEA_HepaRG_CAT: Life Technologies and Expression Analysis (LTEA) Assay for catalase (CAT) using HepaRG (AID 2283452); details: mRNA level, 48 h; actives raise or lower the signal
Method in brief: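 Expression of CAT was quantified by TaqMan qRT-PCR with ACTB/GAPDH/POLR2A normalization after 48 h chemical exposure of HepaRG. Eight-point half-log series, top 100 uM, in 0.5% DMSO; gain or loss fitted against vehicle.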

[12] = read-out: flavin-containing dimethylaniline monooxygenases 3 (FMO3), FMO3 (gene 2328); assay: LTEA_HepaRG_FMO3: Life Technologies and Expression Analysis (LTEA) Assay for flavin-containing dimethylaniline monooxygenases 3 (FMO3) using HepaRG (AID 2283453); details: mRNA level, 48 h; actives raise or lower the signal
Method in brief: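 HepaRG, 48 h exposure, 8-pt half-log series from 100 uM, 0.5% DMSO vehicle, duplicates; FMO3 transcript by Fluidigm TaqMan qRT-PCR, housekeeping-normalized; gain/loss fit vs DMSO.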

[13] = read-out: Cytochrome P450 (CYP1A1), CYP1A1 (gene 1543); assay: LTEA_HepaRG_CYP1A1: Life Technologies and Expression Analysis (LTEA) Assay for Cytochrome P450 (CYP1A1) using HepaRG (AID 2283454); details: mRNA level, 48 h; actives raise or lower the signal
Method in brief: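 Differentiated human HepaRG cells, after 48 h plating, exposed in duplicate for 48 h in serum-free induction medium to 8 half-log concentrations up to 100 uM in 0.5% DMSO. CYP1A1 mRNA by qRT-PCR, normalized to ACTB/GAPDH/POLR2A; bidirectional fit versus DMSO.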

[14] = read-out: CFLAR gene, CFLAR (gene 8837); assay: LTEA_HepaRG_CFLAR: Life Technologies and Expression Analysis (LTEA) Assay for CFLAR gene using HepaRG (AID 2283455); details: mRNA level, 48 h; actives raise or lower the signal
Method in brief: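 HepaRG, 48 h exposure, 8-pt conc-response (100 uM top, half-log), 0.5% DMSO vehicle, duplicates. CFLAR expression by qRT-PCR; ACTB/GAPDH/POLR2A normalization; gain or loss fit vs DMSO baseline.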

[15] = read-out: Forkhead box O1 (FOXO1), FOXO1 (gene 2308); assay: LTEA_HepaRG_FOXO1: Life Technologies and Expression Analysis (LTEA) Assay for Forkhead box O1 (FOXO1) using HepaRG (AID 2283456); details: mRNA level, 48 h; actives raise or lower the signal
Method in brief: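 Readout is FOXO1 transcript level by multiplexed qRT-PCR against three housekeeping genes, curve-fitted in both directions relative to 0.5% DMSO vehicle. Human HepaRG cultures received chemicals for 48 h, up to 100 uM in half-log steps.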

[16] = CEETOX_H295R_TESTO: CeeTox H295R High-throughput Steroidogenesis Assay for Testosterone (TESTO) (AID 2283457); details: actives raise or lower the signal
Method in brief: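 H295R adrenal cells, passage ≤10, exposed to chemicals for 48 h. Testosterone in medium measured by MTBE extraction and HPLC-MS/MS against a 7-point standard curve. Bidirectional fit versus DMSO; MTT viability checked in the same wells.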

[17] = CEETOX_H295R_CORTIC: CeeTox H295R High-throughput Steroidogenesis Assay for Corticosterone (CORTIC) (AID 2283437); details: actives raise or lower the signal;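 also: corticosterone secreted into medium quantified by mass spectrometry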;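 as to AC50: human H295R adrenal cells prestimulated with forskolin before chemical exposure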
Method in brief: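 Corticosterone secreted into medium is measured by reverse-phase HPLC with tandem MS following liquid-liquid extraction. Cells are forskolin-stimulated (10 uM, 48 h) before 48 h test exposure; activity fitted in both directions against DMSO.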

[18] = CEETOX_H295R_DOC: CeeTox H295R High-throughput Steroidogenesis Assay for DOC (AID 2283439); details: actives raise or lower the signal
Method in brief: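 Secreted DOC was quantified from H295R media by HPLC-MS/MS after 48 h chemical exposure following 48 h forskolin (10 uM) prestimulation. Values were fitted in both directions relative to DMSO, the negative control and baseline.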

[19] = CEETOX_H295R_ESTRADIOL: CeeTox H295R High-throughput Steroidogenesis Assay for Estradiol (AID 2283440); details: actives raise or lower the signal;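 also: estradiol secreted into medium quantified by LC-MS/MS after dansyl derivatisation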
Method in brief: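 H295R cells pre-stimulated 48 h with 10 uM forskolin, then exposed 48 h to chemical in 0.1% DMSO. Medium estradiol quantified by MTBE extraction, dansyl derivatisation and HPLC-MS/MS; bidirectional fit versus DMSO; MTT viability required >/=70%.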

[20] = CEETOX_H295R_ESTRONE: CeeTox H295R High-throughput Steroidogenesis Assay for Estrone (AID 2283441); details: actives raise or lower the signal;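 also: estrone secreted into medium measured by LC-MS/MS after dansyl derivatization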
Method in brief: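 H295R cells; 48 h forskolin (10 uM) prestimulation; 48 h compound exposure, 0.1% DMSO final. Medium estrone: MTBE extraction, dansyl derivatization, HPLC-MS/MS. Bidirectional fit vs DMSO.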

Measured: AC50

Peroxisome proliferator-activated receptor gamma (Homo sapiens), sequence (P37231 whole entry, looked up, the tested form may be a part): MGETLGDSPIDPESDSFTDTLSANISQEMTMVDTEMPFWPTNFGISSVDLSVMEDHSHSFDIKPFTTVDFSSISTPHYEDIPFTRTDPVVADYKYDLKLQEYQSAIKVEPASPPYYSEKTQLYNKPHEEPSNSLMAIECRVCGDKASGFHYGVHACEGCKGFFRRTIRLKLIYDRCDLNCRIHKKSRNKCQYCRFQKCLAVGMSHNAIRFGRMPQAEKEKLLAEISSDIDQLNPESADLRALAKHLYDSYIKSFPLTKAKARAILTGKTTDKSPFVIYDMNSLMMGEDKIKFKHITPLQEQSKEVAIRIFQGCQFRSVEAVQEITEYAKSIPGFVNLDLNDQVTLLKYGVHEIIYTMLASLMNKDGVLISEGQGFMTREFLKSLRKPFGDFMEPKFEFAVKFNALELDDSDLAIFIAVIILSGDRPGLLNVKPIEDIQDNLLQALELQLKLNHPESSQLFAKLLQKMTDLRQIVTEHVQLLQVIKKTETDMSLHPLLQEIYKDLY
Fatty acid synthase (Homo sapiens), sequence (P49327 whole entry, looked up): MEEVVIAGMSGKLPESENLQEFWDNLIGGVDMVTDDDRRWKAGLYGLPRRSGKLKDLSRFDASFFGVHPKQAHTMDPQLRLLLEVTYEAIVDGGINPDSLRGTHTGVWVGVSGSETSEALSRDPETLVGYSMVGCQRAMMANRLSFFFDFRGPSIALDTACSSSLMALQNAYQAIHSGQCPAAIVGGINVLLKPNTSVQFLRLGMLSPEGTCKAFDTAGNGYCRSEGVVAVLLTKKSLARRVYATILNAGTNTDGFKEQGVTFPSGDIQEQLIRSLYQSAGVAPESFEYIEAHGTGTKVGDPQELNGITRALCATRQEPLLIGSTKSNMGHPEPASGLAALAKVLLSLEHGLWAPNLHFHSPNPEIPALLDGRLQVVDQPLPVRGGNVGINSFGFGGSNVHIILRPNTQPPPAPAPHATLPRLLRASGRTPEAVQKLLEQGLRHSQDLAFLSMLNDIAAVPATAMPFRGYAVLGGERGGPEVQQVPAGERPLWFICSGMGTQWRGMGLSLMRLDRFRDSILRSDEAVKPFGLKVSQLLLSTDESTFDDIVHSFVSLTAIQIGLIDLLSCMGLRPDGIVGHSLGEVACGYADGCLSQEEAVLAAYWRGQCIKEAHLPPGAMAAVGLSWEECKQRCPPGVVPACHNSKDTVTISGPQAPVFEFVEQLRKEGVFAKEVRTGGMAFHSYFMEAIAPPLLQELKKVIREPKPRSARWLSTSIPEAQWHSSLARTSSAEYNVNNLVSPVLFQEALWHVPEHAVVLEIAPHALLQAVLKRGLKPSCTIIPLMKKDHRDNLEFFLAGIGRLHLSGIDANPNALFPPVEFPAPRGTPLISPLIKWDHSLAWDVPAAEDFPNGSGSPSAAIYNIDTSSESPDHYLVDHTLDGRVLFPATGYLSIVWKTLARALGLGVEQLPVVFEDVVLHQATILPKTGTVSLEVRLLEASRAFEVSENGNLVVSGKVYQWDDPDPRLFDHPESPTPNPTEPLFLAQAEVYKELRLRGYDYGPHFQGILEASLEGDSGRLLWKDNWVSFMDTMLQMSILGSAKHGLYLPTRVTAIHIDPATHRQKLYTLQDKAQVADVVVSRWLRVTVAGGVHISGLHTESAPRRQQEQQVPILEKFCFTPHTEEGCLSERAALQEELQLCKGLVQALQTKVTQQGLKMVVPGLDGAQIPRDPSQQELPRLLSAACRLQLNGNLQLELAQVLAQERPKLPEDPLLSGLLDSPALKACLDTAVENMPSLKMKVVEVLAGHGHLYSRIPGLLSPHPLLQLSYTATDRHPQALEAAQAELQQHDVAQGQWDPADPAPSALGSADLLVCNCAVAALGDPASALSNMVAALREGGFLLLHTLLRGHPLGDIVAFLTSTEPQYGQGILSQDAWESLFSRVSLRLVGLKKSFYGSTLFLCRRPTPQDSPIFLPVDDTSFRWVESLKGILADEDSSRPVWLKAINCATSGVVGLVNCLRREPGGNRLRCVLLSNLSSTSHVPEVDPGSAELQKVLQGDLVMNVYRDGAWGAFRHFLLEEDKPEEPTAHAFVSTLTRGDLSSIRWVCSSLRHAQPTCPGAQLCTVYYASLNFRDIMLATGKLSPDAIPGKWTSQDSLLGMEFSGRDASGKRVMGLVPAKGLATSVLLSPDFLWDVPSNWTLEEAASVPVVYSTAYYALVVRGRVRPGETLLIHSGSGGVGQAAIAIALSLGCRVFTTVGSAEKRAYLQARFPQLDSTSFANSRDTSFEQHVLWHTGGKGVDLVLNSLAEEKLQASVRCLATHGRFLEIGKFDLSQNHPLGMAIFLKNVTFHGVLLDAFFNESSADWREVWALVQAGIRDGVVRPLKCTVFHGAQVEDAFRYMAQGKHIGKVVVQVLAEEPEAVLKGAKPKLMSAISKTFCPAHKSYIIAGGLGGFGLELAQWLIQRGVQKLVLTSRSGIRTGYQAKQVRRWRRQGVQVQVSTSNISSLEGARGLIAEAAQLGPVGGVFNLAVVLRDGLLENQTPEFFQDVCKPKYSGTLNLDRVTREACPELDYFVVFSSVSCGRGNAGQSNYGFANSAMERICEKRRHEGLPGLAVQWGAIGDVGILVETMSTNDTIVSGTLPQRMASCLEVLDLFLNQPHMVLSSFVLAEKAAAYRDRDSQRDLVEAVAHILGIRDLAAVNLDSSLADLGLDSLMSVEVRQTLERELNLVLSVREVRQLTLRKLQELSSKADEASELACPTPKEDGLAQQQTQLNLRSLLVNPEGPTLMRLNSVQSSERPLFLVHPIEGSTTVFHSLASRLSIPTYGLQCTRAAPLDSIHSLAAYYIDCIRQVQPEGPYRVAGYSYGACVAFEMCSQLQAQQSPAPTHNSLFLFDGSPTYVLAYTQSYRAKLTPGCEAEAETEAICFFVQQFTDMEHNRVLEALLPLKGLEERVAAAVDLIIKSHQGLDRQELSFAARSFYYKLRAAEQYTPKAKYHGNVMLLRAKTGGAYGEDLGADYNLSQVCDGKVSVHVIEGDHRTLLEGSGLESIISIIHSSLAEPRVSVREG

CCCCOCCOCCOCc1cc2c(cc1CCC)OCO2
active: [2] 5 µM | [13] 12.9 µM
not listed: [17] | [18] | [19] | [20]
inactive: all other assays above

CCCCCOC(=O)COc1cc(N2C(=O)C3=C(CCCC3)C2=O)c(F)cc1Cl
active: [13] 0.00329 µM
not listed: [4] | [16]
inactive: all other assays above

CSC(=O)c1cccc2nnsc12
active: [2] 55.6 µM | [3] 50 µM | [17] 23 µM | [13] 50 µM
not listed: [19] | [20]
inactive: all other assays above

CCCN(CCC)C(=O)SCC
inactive: all assays above

O=C(c1ccccc1)C1CCCCC1
inactive: [1] | [6] | [7] | [8] | [9] | [10] | [11] | [12] | [13] | [14] | [15]
